# Data as given in paper PMC7862700, “An all-to-all approach to the identification of sequence-specific readers for epigenetic DNA modifications on cytosine”.
# How the values were obtained:
# Assay in all cases: DAPPL (digital affinity profiling via proximity ligation, sequencing); 10 mM Tris-HCl pH 7.5, 50 mM NaCl, 1 mM DTT, 4% glycerol, room temperature, 30 min; GST-TFs on glutathione beads, 16-mer random dsDNA library, 0.1% formaldehyde crosslink after washing; high values mean tight binding
# Settings in all cases: protein: recombinant; tags: N-terminal GST; dsDNA, one strand shown
# [1] = molecular target: ELF1 (Homo sapiens, UniProt P32519 1-619)
# ELF1, sequence (P32519 whole entry, the tested form may be a part): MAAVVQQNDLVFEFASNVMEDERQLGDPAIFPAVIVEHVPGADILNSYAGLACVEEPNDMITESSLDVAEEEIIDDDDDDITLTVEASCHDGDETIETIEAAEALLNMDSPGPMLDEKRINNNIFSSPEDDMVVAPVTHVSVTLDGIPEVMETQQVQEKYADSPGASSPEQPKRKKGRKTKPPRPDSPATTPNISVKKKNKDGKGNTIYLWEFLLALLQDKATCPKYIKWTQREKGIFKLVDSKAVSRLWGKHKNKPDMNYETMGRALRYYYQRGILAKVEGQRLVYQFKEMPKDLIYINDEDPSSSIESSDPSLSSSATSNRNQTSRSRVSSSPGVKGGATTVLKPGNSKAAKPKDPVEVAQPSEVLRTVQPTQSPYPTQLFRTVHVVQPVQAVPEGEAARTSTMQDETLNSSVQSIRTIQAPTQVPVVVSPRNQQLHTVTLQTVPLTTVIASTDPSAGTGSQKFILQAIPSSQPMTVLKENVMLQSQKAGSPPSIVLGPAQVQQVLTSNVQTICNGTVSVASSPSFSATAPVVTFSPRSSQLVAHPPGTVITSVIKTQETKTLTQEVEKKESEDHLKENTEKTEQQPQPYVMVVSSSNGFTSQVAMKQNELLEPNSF
# Method in brief: (§1)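 Pools were built from human transcription factors expressed in yeast as GST fusions, captured on glutathione beads and DNA-barcoded, along with a tag-only sample. Incubation with 200 nmole of a 16-mer random double-stranded DNA library lasted 30 min at room temperature in Tris/NaCl/DTT/glycerol buffer, and was followed by washing, 0.1% formaldehyde crosslinking, proximity ligation, PCR amplification and Illumina NextSeq500 sequencing. Binding signal is the quotient of each hexamer's read frequency for a factor and its frequency for the tag-only sample.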
# [2] = molecular target: SPIB (Homo sapiens, UniProt Q01892 1-262)
# SPIB, sequence (Q01892 whole entry): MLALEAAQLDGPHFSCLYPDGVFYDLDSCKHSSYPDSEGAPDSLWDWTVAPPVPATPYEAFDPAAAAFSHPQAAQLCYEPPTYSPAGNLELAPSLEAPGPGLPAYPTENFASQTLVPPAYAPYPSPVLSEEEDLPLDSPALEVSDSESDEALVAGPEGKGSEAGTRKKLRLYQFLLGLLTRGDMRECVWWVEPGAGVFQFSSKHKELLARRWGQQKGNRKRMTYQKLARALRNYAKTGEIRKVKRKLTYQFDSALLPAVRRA
# Method in brief: as §1
# [3] = molecular target: ELF4 (Homo sapiens, UniProt Q99607 1-663)
# ELF4, sequence (Q99607 whole entry): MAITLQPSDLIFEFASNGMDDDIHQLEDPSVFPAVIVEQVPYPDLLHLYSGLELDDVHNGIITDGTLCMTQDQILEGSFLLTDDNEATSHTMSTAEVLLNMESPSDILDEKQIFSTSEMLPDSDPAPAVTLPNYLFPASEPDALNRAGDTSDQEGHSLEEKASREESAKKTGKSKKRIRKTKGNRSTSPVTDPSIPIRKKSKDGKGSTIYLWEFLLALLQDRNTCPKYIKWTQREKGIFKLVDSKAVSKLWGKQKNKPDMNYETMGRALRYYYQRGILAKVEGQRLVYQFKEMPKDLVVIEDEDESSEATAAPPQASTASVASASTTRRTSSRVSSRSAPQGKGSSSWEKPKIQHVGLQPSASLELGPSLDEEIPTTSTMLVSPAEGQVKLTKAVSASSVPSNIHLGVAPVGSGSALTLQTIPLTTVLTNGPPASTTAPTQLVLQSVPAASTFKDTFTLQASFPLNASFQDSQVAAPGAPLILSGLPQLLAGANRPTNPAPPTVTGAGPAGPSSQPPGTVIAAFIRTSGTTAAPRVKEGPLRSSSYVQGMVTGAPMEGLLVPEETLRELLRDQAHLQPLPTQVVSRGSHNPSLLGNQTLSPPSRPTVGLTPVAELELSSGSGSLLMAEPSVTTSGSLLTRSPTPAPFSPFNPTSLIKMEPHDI
# Method in brief: as §1
# [4] = molecular target: T1, ETV2 (Homo sapiens, UniProt O00321 1-342)
# T1 sequence: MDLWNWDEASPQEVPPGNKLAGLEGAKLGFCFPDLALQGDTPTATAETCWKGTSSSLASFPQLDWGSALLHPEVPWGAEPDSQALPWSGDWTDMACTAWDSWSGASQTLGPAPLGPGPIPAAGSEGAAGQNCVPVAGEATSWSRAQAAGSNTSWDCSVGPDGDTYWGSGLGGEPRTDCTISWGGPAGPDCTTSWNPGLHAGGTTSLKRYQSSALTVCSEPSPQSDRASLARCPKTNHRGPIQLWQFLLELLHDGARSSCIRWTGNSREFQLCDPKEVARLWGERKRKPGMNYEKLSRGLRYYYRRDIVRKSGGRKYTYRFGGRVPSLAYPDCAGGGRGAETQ
# Method in brief: as §1
# [5] = molecular target: T2, ELK4 (Homo sapiens, UniProt P28324-2 1-405)
# T2 sequence: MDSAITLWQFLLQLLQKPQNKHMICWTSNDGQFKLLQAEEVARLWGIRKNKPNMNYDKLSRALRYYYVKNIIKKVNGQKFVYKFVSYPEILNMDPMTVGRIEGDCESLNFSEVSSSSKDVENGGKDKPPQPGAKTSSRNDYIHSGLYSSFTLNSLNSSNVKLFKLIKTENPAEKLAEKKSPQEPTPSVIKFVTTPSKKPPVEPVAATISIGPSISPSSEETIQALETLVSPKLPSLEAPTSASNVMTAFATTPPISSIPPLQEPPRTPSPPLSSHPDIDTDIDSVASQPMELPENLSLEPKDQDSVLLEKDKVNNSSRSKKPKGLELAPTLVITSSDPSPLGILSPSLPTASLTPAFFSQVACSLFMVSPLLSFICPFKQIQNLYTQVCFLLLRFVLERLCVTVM
# Method in brief: as §1
# [6] = molecular target: T3, ELK1 (Homo sapiens, UniProt P19419 1-428)
# T3 sequence: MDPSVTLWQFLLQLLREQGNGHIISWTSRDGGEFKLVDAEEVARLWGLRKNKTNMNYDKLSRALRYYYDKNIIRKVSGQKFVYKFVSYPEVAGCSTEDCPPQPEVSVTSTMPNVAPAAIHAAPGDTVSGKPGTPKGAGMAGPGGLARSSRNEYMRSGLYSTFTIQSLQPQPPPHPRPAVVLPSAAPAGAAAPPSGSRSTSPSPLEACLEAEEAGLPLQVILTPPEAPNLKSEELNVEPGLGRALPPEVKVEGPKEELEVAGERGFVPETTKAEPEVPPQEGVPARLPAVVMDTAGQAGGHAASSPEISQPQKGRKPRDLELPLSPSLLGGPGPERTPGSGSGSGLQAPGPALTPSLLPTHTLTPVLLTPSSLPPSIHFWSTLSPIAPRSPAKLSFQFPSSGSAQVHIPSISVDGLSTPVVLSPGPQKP
# Method in brief: as §1
# [7] = molecular target: T4, EHF (Homo sapiens, UniProt Q9NZC4 1-300)
# T4 sequence: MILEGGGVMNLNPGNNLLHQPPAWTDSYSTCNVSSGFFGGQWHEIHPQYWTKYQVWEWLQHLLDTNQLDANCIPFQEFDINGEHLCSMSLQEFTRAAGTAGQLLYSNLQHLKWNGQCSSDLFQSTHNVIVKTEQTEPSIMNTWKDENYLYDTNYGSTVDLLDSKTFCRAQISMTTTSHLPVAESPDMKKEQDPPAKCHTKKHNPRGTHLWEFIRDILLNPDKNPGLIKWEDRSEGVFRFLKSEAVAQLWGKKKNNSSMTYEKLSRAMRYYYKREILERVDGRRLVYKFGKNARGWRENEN
# Method in brief: as §1
# [8] = molecular target: SPI1 (Homo sapiens, UniProt P17947 1-270)
# Method in brief: as §1
# [9] = molecular target: T5, ELK3 (Homo sapiens, UniProt P41970 1-407)
# T5 sequence: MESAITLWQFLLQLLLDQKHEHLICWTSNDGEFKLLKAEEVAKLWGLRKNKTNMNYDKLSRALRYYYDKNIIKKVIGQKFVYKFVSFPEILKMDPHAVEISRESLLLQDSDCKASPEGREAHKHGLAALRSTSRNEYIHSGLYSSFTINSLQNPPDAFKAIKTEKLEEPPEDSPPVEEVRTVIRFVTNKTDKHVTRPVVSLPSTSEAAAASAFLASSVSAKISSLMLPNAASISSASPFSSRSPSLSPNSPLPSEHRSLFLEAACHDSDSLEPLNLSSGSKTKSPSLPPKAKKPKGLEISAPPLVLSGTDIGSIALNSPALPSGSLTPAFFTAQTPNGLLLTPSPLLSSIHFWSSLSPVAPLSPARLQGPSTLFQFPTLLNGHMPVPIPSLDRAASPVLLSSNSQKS
# Method in brief: as §1
# [10] = molecular target: T6, ELF3 (Homo sapiens, UniProt P78545 1-371)
# T6 sequence: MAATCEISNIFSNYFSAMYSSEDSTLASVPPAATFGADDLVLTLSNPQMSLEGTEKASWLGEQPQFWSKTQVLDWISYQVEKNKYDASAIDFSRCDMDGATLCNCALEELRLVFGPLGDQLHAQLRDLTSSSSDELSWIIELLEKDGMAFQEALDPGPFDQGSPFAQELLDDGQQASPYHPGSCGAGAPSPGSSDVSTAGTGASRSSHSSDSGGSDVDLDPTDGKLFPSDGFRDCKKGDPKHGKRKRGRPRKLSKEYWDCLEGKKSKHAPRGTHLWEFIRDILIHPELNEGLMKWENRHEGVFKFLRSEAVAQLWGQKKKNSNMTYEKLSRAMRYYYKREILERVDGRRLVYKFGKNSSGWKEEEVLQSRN
# Method in brief: as §1
# [11] = molecular target: CRX (Homo sapiens, UniProt O43186 1-299)
# CRX, sequence (O43186 whole entry): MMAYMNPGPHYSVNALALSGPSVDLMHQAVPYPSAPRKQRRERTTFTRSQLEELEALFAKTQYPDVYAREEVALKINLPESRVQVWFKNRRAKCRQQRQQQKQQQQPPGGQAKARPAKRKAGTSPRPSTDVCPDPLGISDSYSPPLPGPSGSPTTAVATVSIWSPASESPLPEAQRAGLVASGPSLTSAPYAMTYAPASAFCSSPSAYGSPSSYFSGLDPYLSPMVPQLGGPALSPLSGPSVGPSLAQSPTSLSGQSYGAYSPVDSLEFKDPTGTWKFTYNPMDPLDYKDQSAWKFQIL
# Method in brief: as §1
# [12] = molecular target: T7, ERF (Homo sapiens, UniProt P50548 1-548)
# T7 sequence: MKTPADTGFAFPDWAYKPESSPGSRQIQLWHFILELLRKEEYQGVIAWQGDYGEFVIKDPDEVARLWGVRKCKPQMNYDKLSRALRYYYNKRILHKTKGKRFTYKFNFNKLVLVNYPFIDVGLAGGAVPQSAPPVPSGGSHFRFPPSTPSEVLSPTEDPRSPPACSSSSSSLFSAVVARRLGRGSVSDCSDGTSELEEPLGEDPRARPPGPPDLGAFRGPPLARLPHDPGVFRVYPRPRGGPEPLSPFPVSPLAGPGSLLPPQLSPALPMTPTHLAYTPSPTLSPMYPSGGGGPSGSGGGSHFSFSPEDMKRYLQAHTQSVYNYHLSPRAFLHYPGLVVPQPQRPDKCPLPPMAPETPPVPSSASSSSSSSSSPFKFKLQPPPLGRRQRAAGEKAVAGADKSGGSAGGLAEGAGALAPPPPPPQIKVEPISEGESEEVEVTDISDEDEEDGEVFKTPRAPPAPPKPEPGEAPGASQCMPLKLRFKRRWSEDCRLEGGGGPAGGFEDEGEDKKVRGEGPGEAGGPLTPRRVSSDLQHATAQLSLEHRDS
# Method in brief: as §1
# [13] = molecular target: T8, SPDEF (Homo sapiens, UniProt O95238 1-335)
# T8 sequence: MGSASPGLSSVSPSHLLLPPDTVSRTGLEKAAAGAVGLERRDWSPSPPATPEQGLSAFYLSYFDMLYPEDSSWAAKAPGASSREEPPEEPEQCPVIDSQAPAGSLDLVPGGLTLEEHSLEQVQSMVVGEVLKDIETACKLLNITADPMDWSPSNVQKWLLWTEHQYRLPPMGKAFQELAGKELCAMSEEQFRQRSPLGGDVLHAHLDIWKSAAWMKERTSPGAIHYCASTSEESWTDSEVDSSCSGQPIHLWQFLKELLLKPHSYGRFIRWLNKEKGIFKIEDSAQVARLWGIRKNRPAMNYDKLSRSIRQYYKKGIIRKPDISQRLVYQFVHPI
# Method in brief: as §1
# [14] = molecular target: T9, ETV7 (Homo sapiens, UniProt Q9Y603 1-341)
# T9 sequence: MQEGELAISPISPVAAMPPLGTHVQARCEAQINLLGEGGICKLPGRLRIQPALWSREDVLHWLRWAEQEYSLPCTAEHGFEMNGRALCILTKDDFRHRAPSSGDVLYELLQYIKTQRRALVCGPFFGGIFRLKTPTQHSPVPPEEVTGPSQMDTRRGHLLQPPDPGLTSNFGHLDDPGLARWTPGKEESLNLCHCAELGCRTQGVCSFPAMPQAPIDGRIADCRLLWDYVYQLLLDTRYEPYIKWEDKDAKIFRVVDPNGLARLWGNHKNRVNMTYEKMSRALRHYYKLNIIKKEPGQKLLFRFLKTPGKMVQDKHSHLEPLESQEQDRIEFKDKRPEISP
# Method in brief: as §1
# [15] = molecular target: T10, ETV3 (Homo sapiens, UniProt P41162-2 1-143)
# T10 sequence: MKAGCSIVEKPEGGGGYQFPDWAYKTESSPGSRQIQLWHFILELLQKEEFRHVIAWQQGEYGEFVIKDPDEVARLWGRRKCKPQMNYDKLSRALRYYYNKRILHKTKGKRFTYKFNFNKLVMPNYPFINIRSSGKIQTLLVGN
# Method in brief: as §1
sequence,measurement,setting,value
GCAGCA,binding signal,[1],"1.03 fold enrichment (6-mer frequency, TF over GST control)"
same,binding signal,[2],"1.02 fold enrichment (6-mer frequency, TF over GST control)"
same,binding signal,[3],"1.01 fold enrichment (6-mer frequency, TF over GST control)"
same,binding signal,[4],"1.01 fold enrichment (6-mer frequency, TF over GST control)"
ATAGTG,binding signal,[5],"1.06 fold enrichment (6-mer frequency, TF over GST control)"
GCAGGT,binding signal,[5],"1.01 fold enrichment (6-mer frequency, TF over GST control)"
TAACGT,binding signal,[6],"1.02 fold enrichment (6-mer frequency, TF over GST control)"
same,binding signal,[1],"1.01 fold enrichment (6-mer frequency, TF over GST control)"
same,binding signal,[7],"1.02 fold enrichment (6-mer frequency, TF over GST control)"
same,binding signal,[8],"1.03 fold enrichment (6-mer frequency, TF over GST control)"
same,binding signal,[9],"1.08 fold enrichment (6-mer frequency, TF over GST control)"
same,binding signal,[3],"1.01 fold enrichment (6-mer frequency, TF over GST control)"
same,binding signal,[5],"1.06 fold enrichment (6-mer frequency, TF over GST control)"
same,binding signal,[4],"1.02 fold enrichment (6-mer frequency, TF over GST control)"
same,binding signal,[10],"1.06 fold enrichment (6-mer frequency, TF over GST control)"
same,binding signal,[11],"1.16 fold enrichment (6-mer frequency, TF over GST control)"
same,binding signal,[12],"1.07 fold enrichment (6-mer frequency, TF over GST control)"
same,binding signal,[13],"1.05 fold enrichment (6-mer frequency, TF over GST control)"
same,binding signal,[14],"1.01 fold enrichment (6-mer frequency, TF over GST control)"
same,binding signal,[15],"1.04 fold enrichment (6-mer frequency, TF over GST control)"
